Test results: PubChem BioAssay (EPA / NIEHS)
Results filed as inconclusive are left out. Active and inactive are the calls of the source. The calls were made as follows, unless noted: active = hit-call score of the fitted dose curve at least 0.9, where 1 is the maximum; inactive = score below 0.9.

Columns and labels:
[1] = target: Peroxisome proliferator-activated receptor gamma (Homo sapiens) (UniProt P37231); test: OT_PPARg_PPARgSRC1_0480: Odyssey Thera (OT) 8-hour Protein-Complementation Assay for Peroxisome Proliferator-activated Receptor Gamma / SRC-1 Co-activator (AID 2283387; active = hit-call score of the fitted dose curve at least 0.9, where 1 is the maximum;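 also: nuclear to cytoplasmic split Venus YFP fluorescence ratio reporting PPARg SRC-1 interaction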)
Peroxisome proliferator-activated receptor gamma (Homo sapiens), sequence (P37231 whole entry, looked up, the tested form may be a part): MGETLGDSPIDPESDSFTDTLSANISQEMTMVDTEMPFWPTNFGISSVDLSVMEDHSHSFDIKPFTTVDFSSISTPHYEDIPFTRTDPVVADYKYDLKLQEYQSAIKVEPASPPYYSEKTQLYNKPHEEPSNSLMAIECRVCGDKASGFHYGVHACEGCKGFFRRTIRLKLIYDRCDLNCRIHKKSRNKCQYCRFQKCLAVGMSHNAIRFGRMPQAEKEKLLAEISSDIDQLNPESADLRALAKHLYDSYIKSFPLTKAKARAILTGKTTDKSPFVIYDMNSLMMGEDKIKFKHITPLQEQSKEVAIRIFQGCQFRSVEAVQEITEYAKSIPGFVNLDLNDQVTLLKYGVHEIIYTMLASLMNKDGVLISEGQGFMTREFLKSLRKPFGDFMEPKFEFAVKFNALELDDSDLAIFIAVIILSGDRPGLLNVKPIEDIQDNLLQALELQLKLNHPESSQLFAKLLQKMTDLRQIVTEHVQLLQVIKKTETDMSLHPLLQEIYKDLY
Method in brief: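 Protein-fragment complementation in HEK293T: Venus YFP halves (residues 1-158, 159-239, mutated to IFP1/IFP2) fused to PPARg/SRC-1. 8 h exposure; N/C ratio at 488 nm; DMSO negative control.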

[2] = target: Peroxisome proliferator-activated receptor gamma (Homo sapiens) (UniProt P37231); test: OT_PPARg_PPARgSRC1_1440: Odyssey Thera (OT) 24-hour Protein-Complementation Assay for Peroxisome Proliferator-activated Receptor Gamma/ SRC-1 Co-activator (AID 2283388; active = hit-call score of the fitted dose curve at least 0.9, where 1 is the maximum;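 also: nuclear to cytoplasmic ratio of reconstituted Venus YFP fluorescence in fixed imaged cells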)
Method in brief: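 Transient HEK293T, YFP fragments 1-158/159-239 (mutant IFP1/IFP2) fused to PPARg/SRC-1; 24 h dosing; fix 4% formaldehyde, Draq5; Opera imaging 488/635 nm; N/C ratio, gain vs DMSO.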

[3] = read-out: Tumor necrosis factor receptor superfamily member 6 (Homo sapiens) (UniProt P25445); test: LTEA_HepaRG_FAS: Life Technologies and Expression Analysis (LTEA) Assay for Fas cell surface death receptor (FAS) using HepaRG (AID 2283447); settings: mRNA level, 48 h; actives raise or lower the signal
Method in brief: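 Differentiated human HepaRG cells, pre-cultured 48 h, were exposed in duplicate for 48 h to 8-point half-log concentrations (top 100 uM, 0.5% DMSO) in serum-free induction medium; FAS mRNA measured by qRT-PCR, normalized to ACTB/GAPDH/POLR2A, bidirectional fit versus DMSO.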

[4] = read-out: Fatty acid synthase (Homo sapiens) (UniProt P49327); test: LTEA_HepaRG_FASN: Life Technologies and Expression Analysis (LTEA) Assay for Fatty Acid Synthase (FASN) using HepaRG (AID 2283448); settings: mRNA level, 48 h; actives raise or lower the signal
Method in brief: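 Cells were plated, cultured 48 h, switched to serum-free induction medium, then dosed in duplicate (max 100 uM, half-log dilutions, 0.5% DMSO) for 48 h. RNA was then isolated and FASN quantified by qRT-PCR.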

[5] = read-out: Cyclin D2 (CCND2), CCND2 (gene 894); test: LTEA_HepaRG_CCND2: Life Technologies and Expression Analysis (LTEA) Assay for Cyclin D2 (CCND2) using HepaRG (AID 2283449); settings: mRNA level, 48 h; actives raise or lower the signal;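 also: CCND2 transcript measured by TaqMan qRT-PCR and normalised to three housekeeping genes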
Method in brief: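 In this HepaRG study, an eight-point concentration series (max 100 uM, 0.5% DMSO) is applied for 48 h. CCND2 mRNA change is derived by qRT-PCR normalised to ACTB, GAPDH and POLR2A.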

[6] = read-out: Cyclin Dependent Kinase Inhibitor 1A (CDKN1A), CDKN1A (gene 1026); test: LTEA_HepaRG_CDKN1A: Life Technologies and Expression Analysis (LTEA) Assay for Cyclin Dependent Kinase Inhibitor 1A (CDKN1A) using HepaRG (AID 2283450); settings: mRNA level, 48 h; actives raise or lower the signal
Method in brief: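 Cryopreserved HepaRG cells were plated and cultured 48 h, then switched to serum-free induction medium. Chemicals (eight half-log concentrations, top 100 uM, 0.5% DMSO) were applied for 48 h. Lysates underwent qRT-PCR for CDKN1A with housekeeping normalization.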

[7] = read-out: Cyclin D1 (CCND1), CCND1 (gene 595); test: LTEA_HepaRG_CCND1: Life Technologies and Expression Analysis (LTEA) Assay for Cyclin D1 (CCND1) using HepaRG (AID 2283451); settings: mRNA level, 48 h; actives raise or lower the signal
Method in brief: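 Human liver HepaRG line; 48 h dosing, 8 conc. ≤100 uM, 0.5% DMSO; TaqMan qRT-PCR mRNA, 3 housekeeping genes; bidirectional curve fit vs DMSO.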

[8] = read-out: catalase (CAT), CAT (gene 847); test: LTEA_HepaRG_CAT: Life Technologies and Expression Analysis (LTEA) Assay for catalase (CAT) using HepaRG (AID 2283452); settings: mRNA level, 48 h; actives raise or lower the signal
Method in brief: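 Differentiated HepaRG cells in serum-free induction medium were dosed 48 h in duplicate, eight half-log concentrations from 100 uM in 0.5% DMSO. Transcript measured by TaqMan qRT-PCR, normalised to ACTB/GAPDH/POLR2A, fitted bidirectionally against DMSO.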

[9] = read-out: flavin-containing dimethylaniline monooxygenases 3 (FMO3), FMO3 (gene 2328); test: LTEA_HepaRG_FMO3: Life Technologies and Expression Analysis (LTEA) Assay for flavin-containing dimethylaniline monooxygenases 3 (FMO3) using HepaRG (AID 2283453); settings: mRNA level, 48 h; actives raise or lower the signal
Method in brief: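 FMO3 transcript quantified by TaqMan qRT-PCR against three housekeeping genes after 48 h chemical exposure of HepaRG cells. Eight-point half-log series, top 100 uM, 0.5% DMSO vehicle; phenobarbital 1mM induction control; up- or down-regulation fitted.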

[10] = read-out: Cytochrome P450 (CYP1A1), CYP1A1 (gene 1543); test: LTEA_HepaRG_CYP1A1: Life Technologies and Expression Analysis (LTEA) Assay for Cytochrome P450 (CYP1A1) using HepaRG (AID 2283454); settings: mRNA level, 48 h; actives raise or lower the signal
Method in brief: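 Induction of CYP1A1 mRNA in a human hepatic cell line was measured 48 h after dosing, with 1 mM phenobarbital as induction positive control and 0.5% DMSO vehicle as baseline for bidirectional curve fitting.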

Measured: AC50

Fatty acid synthase (Homo sapiens), sequence (P49327 whole entry, looked up): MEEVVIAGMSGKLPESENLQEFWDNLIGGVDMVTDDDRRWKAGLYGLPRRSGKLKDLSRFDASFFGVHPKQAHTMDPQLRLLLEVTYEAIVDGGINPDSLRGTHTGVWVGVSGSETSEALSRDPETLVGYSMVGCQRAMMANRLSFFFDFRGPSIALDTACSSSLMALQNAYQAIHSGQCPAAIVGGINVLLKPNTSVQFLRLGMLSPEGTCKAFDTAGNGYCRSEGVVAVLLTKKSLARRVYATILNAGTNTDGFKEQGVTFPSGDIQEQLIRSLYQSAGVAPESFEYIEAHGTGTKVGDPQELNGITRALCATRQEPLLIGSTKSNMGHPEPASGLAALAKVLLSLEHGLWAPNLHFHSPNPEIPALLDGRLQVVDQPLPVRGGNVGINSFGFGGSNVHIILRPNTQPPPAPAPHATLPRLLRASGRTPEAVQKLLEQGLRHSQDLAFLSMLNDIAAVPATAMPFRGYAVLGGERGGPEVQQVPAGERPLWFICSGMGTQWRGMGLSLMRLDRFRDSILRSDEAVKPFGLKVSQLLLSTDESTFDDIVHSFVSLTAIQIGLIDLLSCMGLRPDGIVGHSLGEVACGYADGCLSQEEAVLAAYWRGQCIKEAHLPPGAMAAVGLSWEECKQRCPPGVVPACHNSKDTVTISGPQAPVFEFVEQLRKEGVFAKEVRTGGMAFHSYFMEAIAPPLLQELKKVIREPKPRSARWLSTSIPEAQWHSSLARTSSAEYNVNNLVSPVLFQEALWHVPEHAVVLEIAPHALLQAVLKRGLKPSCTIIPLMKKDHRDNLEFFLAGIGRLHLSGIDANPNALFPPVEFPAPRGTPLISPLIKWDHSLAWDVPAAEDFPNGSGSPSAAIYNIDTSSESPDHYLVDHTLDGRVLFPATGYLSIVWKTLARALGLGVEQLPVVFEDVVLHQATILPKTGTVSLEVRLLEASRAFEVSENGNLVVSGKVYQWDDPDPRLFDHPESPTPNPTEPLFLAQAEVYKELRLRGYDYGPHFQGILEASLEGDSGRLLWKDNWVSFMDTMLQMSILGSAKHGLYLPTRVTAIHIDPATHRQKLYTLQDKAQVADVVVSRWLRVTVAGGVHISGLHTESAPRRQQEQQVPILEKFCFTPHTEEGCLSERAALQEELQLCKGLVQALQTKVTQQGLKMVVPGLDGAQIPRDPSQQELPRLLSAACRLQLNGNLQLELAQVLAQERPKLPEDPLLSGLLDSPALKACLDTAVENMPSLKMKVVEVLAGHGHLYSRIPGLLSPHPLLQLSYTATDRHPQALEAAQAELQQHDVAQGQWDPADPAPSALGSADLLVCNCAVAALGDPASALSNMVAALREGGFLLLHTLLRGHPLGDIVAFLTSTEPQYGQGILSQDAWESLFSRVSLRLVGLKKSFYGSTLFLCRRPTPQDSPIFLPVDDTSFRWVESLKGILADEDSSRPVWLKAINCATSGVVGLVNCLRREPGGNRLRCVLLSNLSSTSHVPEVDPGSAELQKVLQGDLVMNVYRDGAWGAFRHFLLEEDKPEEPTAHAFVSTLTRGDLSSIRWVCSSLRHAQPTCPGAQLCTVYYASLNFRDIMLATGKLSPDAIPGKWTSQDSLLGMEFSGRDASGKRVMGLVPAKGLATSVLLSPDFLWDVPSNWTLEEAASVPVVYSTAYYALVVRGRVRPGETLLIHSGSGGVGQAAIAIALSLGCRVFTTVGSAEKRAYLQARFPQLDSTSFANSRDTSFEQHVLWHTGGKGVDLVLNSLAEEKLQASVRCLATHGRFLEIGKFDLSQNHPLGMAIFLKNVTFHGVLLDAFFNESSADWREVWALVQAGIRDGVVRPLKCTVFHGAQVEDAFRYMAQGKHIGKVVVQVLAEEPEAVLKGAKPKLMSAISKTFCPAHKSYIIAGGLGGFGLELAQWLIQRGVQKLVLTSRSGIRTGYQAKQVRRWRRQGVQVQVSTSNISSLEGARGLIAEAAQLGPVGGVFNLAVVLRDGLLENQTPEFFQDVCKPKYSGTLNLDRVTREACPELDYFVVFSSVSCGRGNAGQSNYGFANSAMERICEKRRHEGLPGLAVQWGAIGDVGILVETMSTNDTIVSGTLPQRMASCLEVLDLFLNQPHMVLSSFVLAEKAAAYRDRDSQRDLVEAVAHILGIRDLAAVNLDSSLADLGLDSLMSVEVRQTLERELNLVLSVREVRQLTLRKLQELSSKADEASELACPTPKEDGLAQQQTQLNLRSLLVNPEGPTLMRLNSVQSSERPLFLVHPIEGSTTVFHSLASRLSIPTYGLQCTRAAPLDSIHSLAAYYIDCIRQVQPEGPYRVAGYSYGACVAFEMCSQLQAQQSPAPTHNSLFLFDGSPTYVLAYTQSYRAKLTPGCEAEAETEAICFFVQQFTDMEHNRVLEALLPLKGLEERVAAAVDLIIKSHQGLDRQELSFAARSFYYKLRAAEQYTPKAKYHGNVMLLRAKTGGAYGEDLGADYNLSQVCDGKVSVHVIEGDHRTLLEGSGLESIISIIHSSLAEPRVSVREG

CC(C)CCCCCCCOC(=O)CCCCC(=O)OCCCCCCCC(C)C
active: [10] 50 µM
inactive: all other assays above

CCCCC(CC)COC(=O)c1ccc(C(=O)OCC(CC)CCCC)cc1 (configuration not stated)
inactive: all assays above

CC(C)=CCC/C(C)=C/CO
not listed: [10]
inactive: all other assays above

O=C(O)c1cccc(Oc2ccccc2)c1
active: [10] 37.9 µM
inactive: all other assays above

CC(C)CCCCCCOC(=O)c1ccc(C(=O)OCCCCCCC(C)C)c(C(=O)OCCCCCCC(C)C)c1
active: [10] 50 µM
not listed: [7]
inactive: all other assays above

Clc1nc(Cl)c(Cl)c(Cl)c1Cl
active: [10] 74.4 µM
not listed: [7]
inactive: all other assays above
